# Giardia FBPA inh: qHTS Assay for Inhibitors of Fructose-1,6-bisphosphate Aldolase from Giardia Lamblia; A8B2U2; purified Giardia FBPA; Potency, µM (series often up to 59.6 µM), actives largely listed as inhibitors; 290,000 tested, 0.71% active; AID 2451, 2010; further: nearly all actives have a fitted effect of over 55% in size
# Target sequence (A8B2U2 whole entry, looked up): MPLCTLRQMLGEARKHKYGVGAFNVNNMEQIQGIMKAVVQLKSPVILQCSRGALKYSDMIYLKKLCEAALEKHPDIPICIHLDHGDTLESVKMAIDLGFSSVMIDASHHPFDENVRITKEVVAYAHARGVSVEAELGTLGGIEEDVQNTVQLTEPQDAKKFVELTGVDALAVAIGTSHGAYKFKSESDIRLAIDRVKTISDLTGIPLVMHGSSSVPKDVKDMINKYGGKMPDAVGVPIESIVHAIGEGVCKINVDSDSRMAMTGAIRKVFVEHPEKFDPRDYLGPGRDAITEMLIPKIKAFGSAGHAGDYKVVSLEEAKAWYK
#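 40 nM FBPA preincubated 10 min at RT with compound (up to 57.5 uM final), then substrate plus GAPDH/TPI/NAD/arsenate coupling and diaphorase/resazurin added. Fluorescence read after 20 min at RT, 525/598 nm.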
# LmPK inh: qHTS Assay for Inhibitors of Leishmania Mexicana Pyruvate Kinase (LmPK); purified LmPK, Kinase-Glo ATP luminescence, 1 h; Potency, µM (doses to about 57.5 µM), usual class: inhibitors; 290,000 tested, 0.37% active; AID 1721, 2009
#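 In 50 mM imidazole pH 7.2 with 7 mM MgCl2, LmPK (0.1 nM) turned over PEP (0.5 mM) and ADP (0.1 mM) for 1 h at room temperature. Luciferase read-out of ATP.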
# TbPYK inhibitor: qHTS of Trypanosoma Brucei Inhibitors | pyruvate kinase (Trypanosoma brucei), Q57TT1 | TbPYK enzyme, Kinase-Glo Plus ATP luminescence, 45 min | Potency, µM (series often up to 76.8 µM), most hits filed as inhibitors | 410,000 tested, 0.12% active; further: nearly all actives have a fitted effect of over 50% in size
#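 Activity of T. brucei pyruvate kinase was followed by Kinase-Glo Plus luminescence after the enzyme reacted 45 min at room temperature with 130 uM ADP (final) and substrate. Test compounds were added before ADP at multiple concentrations.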
# Shiga inhibitor: A qHTS for Small Molecule Inhibitors of Shiga Toxin. Vero cells, Shiga toxin protein synthesis inhibition reporter. inhibition, % at 38.7 µM. 290,000 tested, 9.2% active. AID 2315, 2010; in the data active means inhibition mostly above about 28%, no sharp cut-off; inactive means mostly below about 43%
# Sm TGR block: qHTS Assay for the Inhibitors of Schistosoma Mansoni Peroxiredoxins. Schistosoma mansoni thioredoxin glutathione reductase (TGR), Q962Y6. 360,000 tested, 3% active. Potency, µM (top dose mostly 114 µM), usual class: inhibitors. AID 485364, 2010. purified TGR, DTNB reduction, TNB absorbance 405 nm; further: nearly all actives have a fitted effect of over 60% in size
#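 Kinetic colorimetric format: TGR-catalysed, NADPH-driven DTNB reduction monitored via TNB absorbance. Enzyme dispensed at 20 nM; compound exposure 15 min at room temperature before reaction start.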
# Cycloheximide cs: Cycloheximide Counterscreen for Small Molecule Inhibitors of Shiga Toxin | 300,000 tested, 12% active | cell reporter, cycloheximide protein synthesis inhibition counterscreen | max response, %; in the data active means max response mostly above about 13%, no sharp cut-off; inactive means mostly below about 14%; further: read at 38.3 µM for the half of the compounds with a filed dose
# Hits are given with their value; n = inactive; u = inconclusive; x = no result shown; [ ] = remark or other dose. This is one part of a sample in which hits are shown more often than they occur. Unless noted, the call rests on the fitted dose curve; in most records, active means well fitted curve in the direction sought with a large enough effect; inconclusive means small, poorly fitted or top-dose-only effect, or another doubt; inactive means no such curve, though single readings can be large; an effect the other way counts as inactive or inconclusive.
SMILES,Giardia FBPA inh,LmPK inh,TbPYK inhibitor,Shiga inhibitor,Sm TGR block,Cycloheximide cs
CCN(CC)c1ccc(NC(=O)COC(=O)/C=C/c2nc3ccccc3s2)cc1,n,n,n,n,n,14
CC(C)C(=O)Nc1cccc(C(=O)Nc2cc([N+](=O)[O-])ccc2Cl)c1,n,n,n,n,n,n
Cc1oc2ncnc(N3CCOCC3)c2c1C(=O)NCc1ccccc1,x,x,n,x,n,x
COc1ccc(NC(=O)CN2C(=O)C(C)Oc3ccccc32)cc1OC (stereo not drawn),n,n,n,x,n,n
O=C(Nc1ccc2c(c1)OCO2)NC1CCN(Cc2ccccc2)CC1,n,n,n,41,n,36
O=C(Nc1ccccn1)c1ccco1,x,n,n,n,n,45.2
COc1cc(C(=O)NCC(c2ccc(N(C)C)cc2)N2CCc3ccccc32)cc(OC)c1OC (stereo not drawn),x,x,n,x,n,x
C=CCNC1=C(Cl)C(=O)N(Cc2ccccc2)C1=O,n,n,n,n,39.8µM,n
Cc1cc(C)cc(OCC(=O)Nc2ccc3c(c2)C(=O)c2ccccc2C3=O)c1,n,n,n,46,n,20
CC1(C)CC(NCc2cccc([N+](=O)[O-])c2)CC(C)(C)N1,n,n,n,n,n,16.6
Cc1nc(-c2cccc(NC(=O)c3cc4cc(Br)ccc4oc3=O)c2)cs1,n,n,n,n,n,n
COc1ccccc1N1CCN(Cc2ccc(-c3ccccc3[N+](=O)[O-])o2)CC1,n,n,n,n,25.1µM,n
CCOC(=O)C1=C(C)N(c2ccc(OC)cc2)C(=O)/C1=C\c1ccc(O)c(OCC)c1,u,31.6µM,n,n,4.47µM,n
O=C(CN(C(=O)CCC(=O)Nc1nccs1)c1ccc2c(c1)OCO2)NCc1ccccc1,x,n,n,n,n,n
COC(=O)[C@H]1C[C@H](O)CN1S(=O)(=O)c1ccc(Br)cc1F,x,x,n,x,x,x
Cc1ccc2sc(N(CCCN(C)C)C(=O)CCS(=O)(=O)c3ccccc3)nc2c1C,n,n,n,n,7.1µM,n
CC(C)COn1c(=S)[nH]c2ccccc2c1=O,n,n,n,55.2,n,27.3
CCN(CC)CCN(C(=O)c1ccccc1OC)c1nc2ccc(F)cc2s1,n,n[11.5 µM],n,n,n,20
CN(C)S(=O)(=O)c1ccc(C(=O)NCCS(=O)(=O)N2CCN(c3ccc(F)cc3)CC2)cc1,n,n,n,n,n,n
O=c1cc(CSc2ncn[nH]2)[nH]c2c(Cl)cccc12,x,x,n,x,n,x
Cc1cc2oc(=O)cc(C)c2c2occ(-c3ccc(Cl)cc3)c12,x,x,n,x,n,x
COc1ccc(C(=O)CCN2CCCC(C)C2)cc1 (stereo not drawn),n,n,n,n,0.282µM,n
C=CCc1cc(/C=C2/NC(=S)NC2=O)cc(OC)c1O,n,n,n,n,n,n
COc1ccc(/C=C/c2nc(C#N)c(N3CCC(C(N)=O)CC3)o2)cc1OC,x,x,n,x,n,x
O=C(CCn1nnc2ccccc21)OCC(=O)c1ccc(F)cc1,n,n,n,n,n,n
SMILES,Giardia FBPA inh,LmPK inh,TbPYK inhibitor,Shiga inhibitor,Sm TGR block,Cycloheximide cs
O=C(Nc1ccccc1O)c1ccc(NC(=O)C2CC2)cc1,n,n,n,83,n,39
Cc1c(Cl)cnc(NC(=O)COC(=O)c2ccc3ncsc3c2)c1Cl,n,n,n,60,n,34
Cc1ccc(O)c(-c2cc(-c3ccc(F)cc3)no2)c1,n,n,n,122,n,37
Nc1nc(-c2ccccc2)c(N=Nc2cccnc2)s1,n,n,n,n,n,n
CC1=NN(c2ccc(C(=O)O)cc2)C(=O)/C1=C\c1ccc(OC(=O)c2cccs2)cc1,n,n,u,n,n,16
COc1ccc(CNC(=O)CN(C(=O)c2snc(C(N)=O)c2N)c2ccc(OC)c(OC)c2)cc1,n,n,n,n,n,n
Clc1ccc2nc3ccccc3cc2c1,x,x,n,x,x,x
COc1ccc(C2=CSC3=NCCN23)cc1,n,n,n,n,n,n
CCOc1ccc(-c2cc(C(=O)NC3CCCCC3)[nH]n2)c(C)c1,x,x,n,x,x,x
Cc1ccc(-c2cc(C(=O)NCc3ccco3)c3ccccc3n2)o1,n,n,u,n,18µM,n
CC(C)CCn1c(=O)c2cccnc2n(CC(=O)Nc2ccc(F)cc2)c1=O,x,x,n,x,n,x
CC(=O)N1CCOc2cc(S(=O)(=O)Nc3c(C)cccc3C(C)C)c(Cl)cc21,x,x,n,x,79µM,x
CC1CC2(CCCC2)Nc2ccc(F)cc21 (stereo not drawn),u,n,n,n,40µM,n
O=C(O)Cc1csc(NC(=O)c2ccco2)n1,n,n,n,n,n,n
Cn1c(=O)c(=O)n(C)c2cc(N3CCOCC3)c(NS(=O)(=O)c3ccc(Br)cc3)cc21,u,n,n,n,25µM,n
O=c1[nH]cnc2sc(-c3ccccc3)cc12,n,n,n,n,n,55.9
COc1ccc(-[n+]2c(C)cc(/C=C3\Sc4ccccc4N3C)cc2C)cc1,n,n,n,62,n,n
COc1ccc(/C=C2/SC(=S)N(CCC(=O)N3CCN(C)CC3)C2=O)cc1,n,n,n,n,n,n
CCc1ccc(N(CC(=O)NC(C)(C)CC)C(=O)CCC(=O)Nc2nccs2)cc1,n,n,n,n,n,n
COC(=O)[C@H](COC(C)(C)C)NC(=O)O[C@@H]1C(=O)c2cc(Br)ccc2O[C@H]1c1ccc2c(c1)OCO2,n,x,x,x,x,x
Cc1cc(C(=O)CSc2cccc[n+]2[O-])c(C)n1-c1ccccc1,n,n,n,85.3,n,46.7
O=C(/C=C/c1ccccc1)N1CCOCC1,n,n,n,n,n,n
Cc1ccc(C)c(OCCCCn2ccnc2)c1,n,n,n,n,n,n
Cc1cccc2nc(CSc3nc4cc([N+](=O)[O-])ccc4s3)cn12,n,n,n,n,n,n
O=C(/C(=C/O)N=Nc1ccccc1Cl)c1ccccc1,n,n,n,n,n,30.8
c1cnc2c(Oc3ncnc4sccc34)cccc2c1,n,n,n,n,n,n
CC(=O)Nc1ccc(OS(=O)(=O)c2ccccc2C)cc1,n,n,n,n,n,n
O=C(O)c1ccc(N=NN2CCCC2)cc1,n,n,n,n,n,n

# From PubChem
